Most compounds without a hit are left out; they make up all but 19% or so of the library.
DT40 TDP1 no CPT – qHTS for Inhibitors of human tyrosyl-DNA phosphodiesterase 1 (TDP1): qHTS in cells in absence of CPT. DT40 Tdp1-/- hTDP1 cells, no CPT, ATP luminescence, 48 h. Potency, µM (series often up to 46.2 µM), for inactives: at the highest dose activity change, negative = growth inhibition, most hits filed as inhibitors. 420,000 tested, 15% active. AID 686978, 2013; also: potency is read from the fitted curve at half-maximal effect; nearly all actives have a fitted effect of over 55% in size
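No-CPT arm: Tdp1-/-;hTDP1 DT40 cells (400/well) plus compounds, incubated ≥48 hr at 37 °C. Readout CellTiter-Glo luminescence.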
HT1080NT lethal – qHTS for induction of synthetic lethality in tumor cells producing 2HG: qHTS for the HT-1080-NT fibrosarcoma cell line; Potency, µM (top dose mostly 46.1 µM), inactives show at the top dose activity, negative = less viability, usual class: cytotoxic; HT-1080-NT fibrosarcoma viability, CellTiter-Glo ATP luminescence, 48 h; 360,000 tested, 1.6% active;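 also: NT is the 2HG producing partner of a matched IDH1 knockdown line; potency is read from the fitted curve at half-maximal effect; 0% = DMSO-treated cells and -100% = media-only wells without cells; nearly all actives have a fitted effect of over 55% in size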
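Viability of the 2HG-overproducing fibrosarcoma line after 48 hours of compound exposure at 37 degrees C was determined by luminescence with CellTiter-Glo, and concentration-effect curves were then fitted and categorized.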
HT1080 IDH1KD tx – qHTS for induction of synthetic lethality in tumor cells producing 2HG: qHTS for the HT-1080-IDH1KD cell line | HT-1080 IDH1 knockdown viability, ATP luminescence, 48 h | Potency, µM (highest dose often 46.1 µM), without a hit: at the highest dose activity, negative = toxicity, actives largely listed as cytotoxic | 360,000 tested, 2% active;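 also: potency is read from the fitted curve at half-maximal effect; 0% = DMSO wells and -100% = cell-free medium wells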
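HT-1080-IDH1KD cells (IDH1 knocked down), 750/well in RPMI with 5% FBS, treated with compound 48 h at 37 degrees C. Viability by CellTiter-Glo luminescence, normalised to DMSO and no-cell wells; concentration-response curves classed.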
DT40 TDP1 CPT – qHTS for Inhibitors of human tyrosyl-DNA phosphodiesterase 1 (TDP1): qHTS in cells in presence of CPT; 420,000 tested, 12% active; Potency, µM (titrated, usually from 46.2 µM), inactives show top-dose activity change, negative = growth inhibition, actives largely listed as inhibitors; chicken DT40 Tdp1-/-;hTDP1 cells + 20 nM CPT, ATP luminescence, 48 h; also: potency is read from the fitted curve at half-maximal effect; nearly all actives have a fitted effect of over 55% in size
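Chicken DT40 Tdp1-/- cells stably complemented with human TDP1 were seeded at 400 cells/well in medium containing 20 nM camptothecin, exposed to pin-transferred compounds, and grown at 37 °C for at least 48 hr. Viability was read as ATP luminescence.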
IL1B secr inh – qHTS for Inhibitors of Inflammasome Signaling: IL-1-beta AlphaLISA Primary Screen | THP-1 LPS/ATP IL-1B secretion, AlphaLISA, 16 h; active compounds read low | activity change, % at 57.5 µM | 360,000 tested, 4.7% active | AID 743279, 2014; in the data active = activity change below about -50%; inconclusive = mostly about -30% to -49%
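Secreted IL-1B measured by AlphaLISA bead assay after 16 h compound exposure of THP-1 cells; compounds (final up to 57.5 uM) added 1 h before LPS (250 ng/mL) and ATP (1.25 mM) stimulation; lower signal means less secretion.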
* hit, by the source's call; [ ] = remark or other dose. Unless noted, calls follow the shape of the dose curve; as a rule, active = well fitted curve in the direction sought with a large enough effect; inconclusive = small, poorly fitted or top-dose-only effect, or another doubt; inactive = no such curve, though single readings can be large; an effect the other way counts as inactive or inconclusive. Unless noted, % is scaled to controls: 0 for no effect and ±100 for the full control effect.

Results for CCOC(=O)c1c(NC(=O)Cc2cccs2)sc(C(=O)NC2CCCC2)c1C ?
DT40 TDP1 no CPT: -20.1%; HT1080NT lethal: inconclusive; HT1080 IDH1KD tx: -21.7%; DT40 TDP1 CPT: 0.8%; IL1B secr inh: 8.2

Results for CN(CCO)c1ncnc2c1sc1nc(N3CCOCC3)c3c(c12)CCC3 ?
DT40 TDP1 no CPT: 20.6µM*; HT1080NT lethal: -5.6%; HT1080 IDH1KD tx: 16.2%; DT40 TDP1 CPT: 13µM*; IL1B secr inh: -22.7

Results for Cc1ccc(CN(Cc2ccco2)C(=O)c2oc3c(C)c(C)ccc3c2C)cc1 ?
DT40 TDP1 no CPT: 23.1µM*; DT40 TDP1 CPT: inconclusive

Results for CC(=O)Nc1cc(-c2cccc(NS(C)(=O)=O)c2)cn2c(-c3ccccc3)cnc12 ?
DT40 TDP1 no CPT: inconclusive; HT1080NT lethal: inconclusive; HT1080 IDH1KD tx: inconclusive; DT40 TDP1 CPT: inconclusive; IL1B secr inh: -16.0

What do the screens show for `COc1cc(OC)c(-c2nnc(-c3ccc(OC)c(OC)c3OC)o2)cc1OC`?
DT40 TDP1 no CPT: 12.6µM*; HT1080NT lethal: -15.1%; HT1080 IDH1KD tx: -14.0%; DT40 TDP1 CPT: 14.1µM*; IL1B secr inh: -29.2

What do the screens show for `Cc1c(NC(=O)c2ccc([N+](=O)[O-])o2)cccc1-c1nc2ncccc2o1`?
DT40 TDP1 no CPT: inconclusive; HT1080NT lethal: 9.2µM*; HT1080 IDH1KD tx: inconclusive; DT40 TDP1 CPT: 18.4µM*; IL1B secr inh: -103.1*

How did Cc1cc(Cl)ccc1C(=O)C1CCCN(C(=O)c2cnsn2)C1 (stereo not drawn) do in these assays?
DT40 TDP1 no CPT: inconclusive; HT1080NT lethal: 7.0%; HT1080 IDH1KD tx: -0.5%; DT40 TDP1 CPT: inconclusive; IL1B secr inh: 35.7

What do the screens show for `CC(C)(CNC(=O)c1ccc(S(=O)(=O)Nc2cccc(C(F)(F)F)c2)cc1)N1CCOCC1`?
DT40 TDP1 no CPT: inconclusive; HT1080NT lethal: 0.3%; HT1080 IDH1KD tx: -10.9%; DT40 TDP1 CPT: inconclusive; IL1B secr inh: 12.0

Results for Cc1ccccc1CN1CCc2nnc(C(C)NC(=O)c3cc(F)ccc3F)n2CC1 (stereo not drawn) ?
DT40 TDP1 no CPT: 0.4%; DT40 TDP1 CPT: 17.1%

How did COc1ccc(-c2csc3ncnc(N4CCN(c5ccccc5O)CC4)c23)cc1 do in these assays?
DT40 TDP1 no CPT: 16.4µM*; HT1080NT lethal: 0.7%; HT1080 IDH1KD tx: -4.5%; DT40 TDP1 CPT: inconclusive; IL1B secr inh: -17.5

Results for CC1=Nc2ccccc2N=C(NC(=O)CSC(=S)N2CCN(C)CC2)C1c1ccccc1 (stereo not drawn) ?
DT40 TDP1 no CPT: 16.4µM*; HT1080NT lethal: -10.4%; HT1080 IDH1KD tx: -7.7%; DT40 TDP1 CPT: inconclusive; IL1B secr inh: 4.3

Results for Cc1ccc(C(=O)Cn2c(NCCO)nc3ccccc32)cc1 ?
DT40 TDP1 no CPT: inconclusive; HT1080NT lethal: -17.0%; HT1080 IDH1KD tx: -8.1%; DT40 TDP1 CPT: 3.0%; IL1B secr inh: -19.0

What do the screens show for `Cc1cc(C)cc(NC(=O)CCS(=O)(=O)c2ccc3c(c2)oc(=O)n3C)c1`?
DT40 TDP1 no CPT: -25.4%; DT40 TDP1 CPT: -25.4%

Results for Cc1cc(C)nc(-n2nc(C)c3c2N(Cc2ccccc2)C(=O)CC3c2ccc(Cl)cc2)n1 (stereo not drawn) ?
DT40 TDP1 no CPT: inconclusive; DT40 TDP1 CPT: 16.4µM*

Results for COc1ccc(Cl)cc1NC(=O)c1c(NCc2cccnc2)sc2c1CCC(C)C2 (stereo not drawn) ?
DT40 TDP1 no CPT: 4.61µM*; DT40 TDP1 CPT: 3.66µM*

What do the screens show for `COc1ccc(-c2noc(CSc3nc4ccccc4c(=O)n3-c3ccccc3)n2)cc1OC`?
DT40 TDP1 no CPT: inconclusive; HT1080NT lethal: -6.5%; HT1080 IDH1KD tx: -8.3%; DT40 TDP1 CPT: inconclusive; IL1B secr inh: -20.5

How did O=C(Nc1cccc2ccccc12)OCc1cncs1 do in these assays?
DT40 TDP1 no CPT: -10.1%; HT1080NT lethal: 7.7%; HT1080 IDH1KD tx: 21.0%; DT40 TDP1 CPT: -1.7%; IL1B secr inh: 10.9

Assay outcomes (PubChem BioAssay)
